Bioassay records: PubChem, National Center for Advancing Translational Sciences (NCATS)
HCV inhibitor: inhibitors of hepatitis C virus infection. Potency, µM (doses to about 41.8 µM), inactives show at the top dose activity change, negative = inhibition, actives largely listed as inhibitors. hit rate 3.4% among 340,000. AID 651820. Huh7.5.1 HCVcc-Cre infection, luciferase reporter, 44 h; also: potency is read from the fitted curve at half-maximal effect
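Antiviral activity was scored by luciferase reporter output from cells infected with HCVcc-Cre (~0.5 moi) in presence of compound, 44 h infection period, cells seeded 1,000/well 4 h prior.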
Vaccinia mCherry: vaccinia inhibition (mCherry reporter) | Potency, µM (doses to about 36.5 µM), for the others: at the highest dose activity change, negative = inhibition, hits mostly inhibitors | Vaccinia virus mCherry reporter infection, fluorescence | AID 720579 | hit rate 0.63% among 310,000; calls by dose curve; tested in A549 cells; also: potency is read from the fitted curve at half-maximal effect; nearly all actives have a fitted effect of over 35% in size
FMDV antiviral: foot and mouth disease virus antiviral activity; AID 1159524; hit rate 1.2% among 410,000; Potency, µM (top dose mostly 57.9 µM), for inactives: top-dose activity change, negative = inhibition, usual class: inhibitors; FMDV antiviral cell-based qHTS; calls by dose curve; tested in HEK293T cells; also: read-out not given here; potency is read from the fitted curve at half-maximal effect; nearly all actives have a fitted effect of over 45% in size
VACV Venus inh: inhibitors of vaccinia virus (Venus reporter); Vaccinia virus Venus reporter expression, fluorescence; Potency, µM (top dose mostly 36.5 µM), for the others: at the highest dose activity change, negative = inhibition, actives largely listed as inhibitors; hit rate 0.46% among 330,000; AID 720580; calls by dose curve; tested in A549 cells; also: potency is read from the fitted curve at half-maximal effect; nearly all actives have a fitted effect of over 30% in size
Sm TGR block: blocks Schistosoma mansoni thioredoxin glutathione reductase. Q962Y6. purified TGR, DTNB reduction, TNB absorbance 405 nm. Potency, µM (highest dose often 114 µM), inactives show at the top dose activity change, negative = inhibition, usual class: inhibitors. hit rate 3% among 360,000; also: potency is read from the fitted curve at half-maximal effect; nearly all actives have a fitted effect of over 60% in size
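TGR 20 nM + NADPH 100 uM (dispensed conc.), cpd preinc 15 min RT; start with NADPH (500 uM addition) then DTNB (15 mM addition). Kinetic TNB absorbance, 405 nm filter. Four-parameter Hill fit across titration.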
HCMV antiviral: blocks human cytomegalovirus replication; HFF cells, HCMV-luciferase reporter, 72 h; active compounds read low; activity change, negative = inhibition, % at 57.5 µM; hit rate 4.5% among 410,000; AID 1259415; in the data active = activity change below about -60%; inconclusive = no clear call, values can overlap the other calls; inactive = above about -39%
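Screen run at 2 compound doses on HFFs infected with reporter HCMV, MOI 1 PFU/cell. Luciferase activity from cell lysates at 72 h post infection gave inhibition relative to buffer-only and Salinomycin wells.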
* marks the source's active call; other numbers are inactive results; i = inactive; ? = inconclusive; · = no result shown; [ ] = another dose, or the depositor's remark. A selection: hits, their analogues and other compounds. The true share with any hit is near 9.3%. Unless noted, calls follow the shape of the dose curve; as a rule, active = well fitted curve in the direction sought with a large enough effect; inconclusive = small, poorly fitted or top-dose-only effect, or another doubt; inactive = no such curve, though single readings can be large; an effect the other way counts as inactive or inconclusive. % is scaled to controls: 0 for no effect and ±100 for the full control effect.

SMILES	HCV inhibitor	Vaccinia mCherry	FMDV antiviral	VACV Venus inh	Sm TGR block	HCMV antiviral
CCOC(=O)c1cc2c(=O)n3ccccc3nc2n(Cc2ccco2)c1=NC(=O)c1ccccc1Br	·	?	57.8%	-26.0%	1.58µM*	-18.4
C[N+]1(C)[C@@H]2CC[C@H]1CC(OC(=O)[C@@H](CO)c1ccccc1)C2 (stereo not given in full)	-8.2%	i	-8.2%	-2.4%	8.91µM*	-24.4
O=C(Nc1cc(N2CCOCC2)ncn1)c1ccccc1	17.0%	·	8.8%	-12.9%	3.7%	6.4
c1ccc(CSCc2nc3ccccc3[nH]2)cc1	9.0%	1.9%	24.4%	-14.0%	2.2%	-20.5
O=C(c1ccco1)N1CCN(c2nc(C3CC3)nc3c2nnn3Cc2ccccc2Cl)CC1	?	?	35.5µM*	?	1.1%	-36.3
Cc1ccc(NC(=O)CCS(=O)(=O)c2cccc3nonc23)cc1Cl	-0.2%	?	-15.6%	?	-35.4%	?
COc1ccc(CCNC(=S)NC2CCN(Cc3ccccc3)CC2)cc1	?	?	-21.9%	-8.8%	-0.8%	-71.8*
CN1CCN(C(=O)C2=C[C@@H](c3ccccc3)C[C@@H](OCCCCO)O2)CC1	15.1%	i	-10.8%	-13.1%	39.8µM*	-21.3
CCCn1c(SCC(=O)N2CCN(c3ccc(OC)cc3)CC2)nc2c1c(=O)n(C)c(=O)n2C	?	i	?	-8.4%	8.8%	-8.3
CCOCCCn1c(=N)c(C(=O)NCC2CCCO2)cc2c(=O)n3cccc(C)c3nc21 (stereo not given)	·	10.8%	-22.4%	9.8%	4.5%	-67.1*
Cc1ccc(NC(=O)c2ncn(CC(=O)NCC(C)c3ccccc3)n2)cc1C (stereo not given)	17.0%	i	32.9%	-7.1%	·	18.2
O=C(Nc1cccc(Cl)c1)C1CC1c1ccccc1 (stereo not given)	-9.1%	-1.3%	-16.5%	-2.5%	·	19.2
CCCCCCCCCC1NC(C(=O)O)Cc2c1[nH]c1ccccc21 (stereo not given)	·	-14.7%	-19.3%	-15.8%	·	-14.6
CCOC(=O)c1cc2c(=O)n3ccccc3nc2n(Cc2ccco2)c1=NC(=O)c1c(F)cccc1Cl	·	?	1.0%	-25.3%	3.98µM*	2.9
NC(=O)c1cc(S(=O)(=O)NC2CCCCC2)co1	10.5%	·	4.5%	·	-5.1%	-10.6
CC1CC(C)(C)CC2(C1)NC(=O)N(CC(=O)NCCc1ccc3c(c1)OCCO3)C2=O (stereo not given)	13.3%	-14.7%	-16.6%	-10.4%	-4.3%	19.6
CCCCSC(=S)NC1CCS(=O)(=O)C1 (stereo not given)	12.0%	?	-27.4%	-24.7%	-1.7%	-84.2*
CCC(Cc1ccccc1)NC(=O)Cn1ncc2c3ccccc3n(Cc3ccccc3)c2c1=O (stereo not given)	·	?	0.0%	-16.3%	1.1%	-98.8*
COc1ccc(CCNC(=O)c2ccc3c(c2)NC(=O)CS3)cc1OC	-18.0%	i	-1.7%	-10.1%	0.8%	0.0
COc1ccc(N2CCN(c3nc4c(c(=O)n(C)c(=O)n4C)n3Cc3ccccc3)CC2)cc1	11.2µM*	-15.1%[1.46 µM]	-27.5%	?	-1.0%	3.8
CC(C)(C)c1nc(N2CCN(C(=O)c3ccco3)CC2)c2nnn(Cc3ccccc3)c2n1	?	·	28.2µM*	·	0.3%	?
C/C=C\C=C/C(=O)Nc1cccc(C2=NOC3(C2)C[C@@H](C(N)=O)N(C(=O)/C=C/CC)C3)c1 (stereo not given in full)	3.6%	i	7.6%	-8.7%	1.78µM*	·
Cc1ccc(S(=O)(=O)N2CCOCC2)cc1C(=O)NCCN1C(=O)S/C(=C\c2ccccc2Cl)C1=O	12.6µM*	?	?	?	-8.4%	-33.9
C/C(=N\Nc1nc(N2CCCCCC2)nc(N2CCCCCC2)n1)c1ccccc1	?	·	-22.3%	·	-1.1%	-65.6*
O=C(Cn1cnc2c(oc3ccccc32)c1=O)N1CCCC1	18.8%	-1.3%	40.7%	3.2%	-2.2%	15.2
SMILES	HCV inhibitor	Vaccinia mCherry	FMDV antiviral	VACV Venus inh	Sm TGR block	HCMV antiviral
C#CC[N+](C)(C)CC#Cc1ccc(C)cc1	-0.5%	·	-19.8%	·	2.5%	-89.5*
COc1ccccc1NC(=O)/C(C#N)=C/C=C/c1ccco1	?	·	7.2%	·	1.7%	4.3
O=C(OCC(=O)N1CCc2ccccc21)c1c2c(nc3ccccc13)CCCC2	2µM*	?	-13.5%	?	-5.5%	-7.3
COc1ccc(N2CCn3c2nc2c3c(=O)n(CCc3ccccc3)c(=O)n2C)c(OC)c1	·	·	·	·	0.3%	·
O=C(Nc1ccc(Nc2ccccc2)cc1)N1CCOCC1	-3.9%	-6.9%	3.5%	3.7%	-8.2%	-63.4*
COc1ccc(OC)c(N/C=C/C(=O)c2ccccc2)c1	-28.9%	-10.5%	6.31µM*	-9.1%	-24.3%	-77.6*
CCOC(=O)c1c(S(=O)(=O)NCC(=O)N2CCN(c3cc(C)ccc3C)CC2)c(C)n(C)c1C	·	?	-29.6%	-28.8%	-3.5%	4.0
COc1ccc(OC)c(N/C(C)=C/C(=O)c2ccccc2)c1	-11.0%	-14.1%	10.3%	-10.8%	1.0%	48.8
O=C1/C(=C/c2cccs2)COc2ccccc21	22.0%	-8.0%	-42.7%	-0.8%	-4.3%	15.0
Cc1ccc(Cn2c(=N)c(C(=O)NCC3CCCO3)cc3c(=O)n4ccccc4nc32)cc1 (stereo not given)	?	-11.7%	-2.5%	-13.6%	-2.8%	-8.7
CC(C)(C)NC(=O)CN(C(=O)CCC(=O)Nc1nccs1)c1cccc(C(F)(F)F)c1	-4.2%	·	17.3%	·	-2.2%	2.9
COc1ccc(Cl)cc1NC(=O)Cn1ncc2c3ccccc3n(Cc3ccccc3)c2c1=O	·	-9.2%	5.1%	-10.9%	-9.5%	-67.9*
O=C(O)c1ccc(Nc2cc(Cl)c3nonc3c2[N+](=O)[O-])cc1	-3.8%	-2.4%	39.8µM*	-3.1%	0.316µM*	2.6
COc1cccc(CNC(=O)c2cccc(-n3c(C)nc4cccnc43)c2C)c1	·	-12.9%	-22.9%	-14.4%	0.6%	?
CC1CCCN(CCS(=O)(=O)c2ccccc2)C1 (stereo not given)	-5.1%	10µM*	24.8%	?	·	5.9
O=C(N/N=C/c1c(Nc2cccc(C(F)(F)F)c2)nc2ccccn2c1=O)c1ccccc1	·	·	·	·	-0.7%	·
CCOC(=O)c1[nH]nc(-c2cc(CC)c(O)cc2O)c1-c1cscn1	?	·	8.91µM*	·	6.1%	-102.6*
Cc1nnc2ccc(-c3ccc(NC(=O)c4ccco4)cc3)nn12	4.2%	·	18.0%	·	31.6µM*	34.5
CCc1ccc(NC(=O)C(=O)NCCc2sc(-c3ccc(OC)c(OC)c3)nc2C)cc1	·	-25.7%	-10.3%	-44.8%	4.7%	15.6
CCCNC(=O)c1cc(S(=O)(=O)N2CCc3ccccc32)cn1C	8.91µM*	-4.0%	?	-24.3%	0.2%	?
COC(=O)c1sc(N)c(C(=O)OC)c1COC(=O)C1CC(=O)N(Cc2ccco2)C1 (stereo not given)	?	-16.5%	-22.6%	-10.0%	?	62.6
Cc1ccccc1NC(=O)Cc1nc(COC(=O)c2cc([N+](=O)[O-])ccc2NCCO)cs1	8.91µM*	i	?	-14.9%	0.9%	-4.0
Cc1ccccc1NC(=S)NC(=O)/C=C/c1ccco1	-2.6%	-2.0%	-10.4%	-1.8%	6.31µM*	-15.6
CC(C)NC(=O)NS(=O)(=O)c1cnccc1NC1CC2CCC1C2 (stereo not given)	7.8%	·	-1.2%	-26.1%	0.4%	-21.6
Cc1nc(-c2ccc(NC(=O)c3ccco3)cc2)cs1	-21.7%	·	11.2µM*	·	4.2%	-83.5*
CC(=O)c1c(OC(=O)c2ccccc2Br)ccc2c(C)cc(=O)oc12	-3.2%	-1.1%	?	-2.2%	3.8%	-11.4
